# Measurements taken from PubChem BioAssay AID1508622 (National Center for Advancing Translational Sciences (NCATS), 2021).
# A number with no mark means an inactive call. The source made the active and inactive calls. Calls come from the whole dose curve; as a rule, active = well fitted activation curve with a large enough effect; inconclusive = small, poorly fitted or top-dose-only effect; inactive = no such curve, though single readings can be large or run the other way.
# Test: Confirmatory qHTS for Identification of Small Molecule Activators of Huntingtin-Antisense Promoter Activity
# Conditions: HEK293 HTT-AS promoter firefly luciferase reporter, 24 h; series mostly up to 57.5 µM; activity change, positive = activation: at the top concentration
# Outline: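 Activity normalized between vehicle control (0%) and zero RLU (-100%) from firefly luminescence (Dual-Glo). Compounds, up to 57.5 uM final, incubated 24 h at 37C on HEK293 reporter cells plated 24 h earlier.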
# Potency is the fitted concentration of half-maximal effect.
SMILES,"activity change, positive = activation",Potency
Cc1ccc(CCNC(=O)C2CCN(c3nnc(-n4cccc4CNc4ccc(C)cc4)s3)CC2)cc1,-36.5%,
COc1cccc(OCc2nc3ccccc3n2CCOc2ccccc2)c1,-49.6%,
CC(C)Oc1ccc(C(=O)N(Cc2ccco2)c2ccccn2)cc1,,2.69 µM (active)
COc1cc(NS(=O)(=O)c2ccc(-c3cc(C)no3)cc2)cc(OC)c1,-94%,
CCc1ccc(NC(=O)c2ccc3oc(=O)n(Cc4ccccc4)c3c2)cc1,-41.5%,
Cc1ccc(CCNC(=O)c2cc3c(s2)-c2ccccc2OC3)cc1,-43.9%,
Cc1ccc(Cl)cc1-n1ncc2c(N3CCC(C)CC3)ncnc21,-31.2%,
COc1ccc(CNC(=O)c2c(Nc3ccccc3C)sc(C(=O)c3ccccc3)c2N)cc1,-32.9%,
COc1cccc(NC(=O)/C(C#N)=C\c2cn(Cc3ccc(C)cc3)c3ccccc23)c1,-35.9%,
COc1ccc(NS(=O)(=O)c2ccc(N3CCCCS3(=O)=O)cc2)cc1Cl,-94%,
COc1ccc(NC(=O)Cc2csc(COc3cccc(C)c3)n2)cc1OC,-68.6%,
CCc1ccc(NC(=O)CSc2nc(=O)n(Cc3cccnc3)c3c2CCC3)cc1,-42.4%,
CCCC(=O)Nc1nnc(SCc2cc(=O)c3ccc(C)cc3[nH]2)s1,-93.8%,
Cc1ccc(C)c(N2CCN(C(=O)c3nn(C)c4c3CS(=O)(=O)c3ccccc3-4)CC2)c1,-34.9%,
O=C(Nc1ccc(Br)cc1)c1cc(S(=O)(=O)NC2CCCC2)ccc1F,-17.5%,
Cc1ccc(C(Nc2ccccn2)c2ccc3cccnc3c2O)cc1 (centres undefined),-28%,
CCc1ccc(NC(=O)Nc2cn(C)c(=O)c3ccccc23)cc1,-34.6%,
CCc1c(C)sc2c1CCN(Cc1ccccc1F)C2c1ccccc1 (centres undefined),-23.1%,
CC(C)OCc1cc(CN2CCN(c3cccc(C(F)(F)F)c3)CC2)c(O)c2ncccc12,-49.4%,
CCc1ccc(NC(=O)c2ccc(F)c(S(=O)(=O)N3CCC(C)CC3)c2)cc1,-23.4%,

SMILES,"activity change, positive = activation",Potency
CCc1ccc2c(c1)-c1ccccc1S(=O)(=O)N2CC(=O)N1CCCCC1,,9.53 µM (active)
COC(=O)c1c(C)oc2ccc(N(C(=O)c3ccncc3)S(=O)(=O)c3ccc(OC)cc3)cc12,-94.2%,
CCN(CC)CCNC(=O)c1c(C)[nH]c(C=C2C(=O)Nc3ccc(F)cc32)c1C,0.416% [at 115 µM],
COc1ccc(S(=O)(=O)N2CCC(C(=O)Nc3ccc(Oc4ccccc4)cc3)CC2)cc1OC,-27.8%,
COc1ccccc1NC(=O)c1ccc(-c2nc(COc3ccc(C)cc3)c(C)o2)cc1,-54.7%,
COc1ccc(NC(=O)CSc2nc(-c3ccco3)cc(C(F)(F)F)n2)cc1OC,-81.3%,
Cc1ccc(CN2CCCn3nc(C(=O)NCc4cc(C)ccc4C)cc3C2=O)cc1,-70%,
CCOc1ccc(CN2CCc3nc(N4CCN(c5ccccn5)CC4)ncc3C2)cc1OC,-65.2%,
O=C(NCc1ccccc1)c1ccc(CSc2nc3cccnc3n2Cc2ccccc2)cc1,-24.7%,
COC(=O)C1=C(C)NC(C)=C(C(=O)OCC(C)=O)C1c1ccccc1[N+](=O)[O-] (centres undefined),43.9%,
Cc1ccc(Cl)cc1N(C)C(=O)C1CCCN(c2ncnc3onc(-c4ccc(F)cc4)c23)C1 (centres undefined),-42.5%,
COc1cc(Nc2ncc3c(n2)CCN(Cc2cc(F)cc(F)c2)C3)cc(OC)c1,-15.5%,
Cc1ccc(NC(=O)Cn2cc(S(=O)(=O)Cc3ccccc3)c3ccccc32)cc1C,-89.8%,
Cc1ccc(C)c(N2CCN(C(=O)C3CCN(c4nc(-c5ccc(C(C)C)cc5)no4)CC3)CC2)c1,-94.5%,
CC(C)Cc1ccc(S(=O)(=O)Nc2ccc3[nH]c(=O)[nH]c3c2)cc1,-68.6%,
Cc1nc2sccn2c(=O)c1S(=O)(=O)Nc1ccc(N2CCOCC2)c(Cl)c1,-36.8%,
CCCCOc1ccc(CNC(=O)c2ccc(NC(=O)N3CCSc4ncccc43)cc2)cc1,-24.2%,
CCCCN(C)CCCNC(=O)Cn1ncc2c3ccccc3n(Cc3ccccc3F)c2c1=O,-4.68%,
CCc1ccc(NC(=O)C2CCCN(S(=O)(=O)c3cccc4nsnc34)C2)cc1 (centres undefined),-46.5%,
